The assay relates to RARa homodimer (NR concentration 270 nM). Briefly: PBM binding z-score (relative to random genomic background probes); higher = stronger binding; sequences stand for … in GC…GCGATTGACAGCGTAGAATGAAGG
In a few lines:
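For binding z-scores, the reference was random background probes on custom Agilent 4×180K protein-binding microarrays. These arrays were incubated 1 h with ligand-free nuclear receptor dimers in PBS pH 7.4, 2% milk, 0.02% Triton X-100, 1 mM DTT, 0.2 mg/mL BSA and 0.4 mg/ml salmon testes DNA. Fluorescence was scanned after antibody detection of each partner (one per run) and regression-normalized.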
Turning to GCGACTGGGGCATCAGCAGGTTACGATAACTTAA, the PBM binding z-score was -0.452.
In turn, GATACAGGGTCAAGACCAGAGTACGCGTATTGAT displayed a PBM binding z-score of 0.851.
Take TCTTGTAGATCAGCAGGTAAAGAAAGCTGGCCAA: the PBM binding z-score worked out at 0.0298.
On to GGATCGAGGGCAAGTTGATAGCAGAGTTTGATGG, for which the PBM binding z-score turned out to be 0.158.
With ACTGACAGGTGAGTGAAGGTAACTCAGCTGGACG, the PBM binding z-score was -0.0244.
Sequence CGTCCAGGGTCAGAGAGGTCAGTGAATGCCGAGT had a PBM binding z-score of 1.6.
As for TAGCCTAGGTCGTGCGGGCCAGTATAGTGTCGGC, the PBM binding z-score is -1.19.
For the sequence TCTGCTAGGTCAGTAGGTCAGCTAACGAGCTGCC, the PBM binding z-score was -1.38.
Turning to CGAACTATGTCAGAACAGGACAGTGAAGGATGAT, the PBM binding z-score worked out at 0.625.
Under TGAATGAGGTTATAAGATCAGCGAACGTTGCAAA stands -0.341; under GCTTACGGGTCAAAGATTATAGCATGAATAGAAT, 0.373.
As to AGAACGAGGGCAAGCTGAGTTGATAGCAGAGTAG, the PBM binding z-score is -0.421.
Under CGAACGAGGGCATGAGTGGATAGCAAATGCCGAT stands -0.274; under CTCGCAAGGTCGTGCTCAGGTGAGTATACCAAAC, -0.702; under TAAGACAGGTGAAGGTAACTCAGGTACGCAGTCG, 0.631.
In turn, TGATATAGGTAAAGGTGAAAGTCGAACGATATGA displayed a PBM binding z-score of 1.63.
In the case of ATCTCTAGGTAAAGATAGTTCACTGAATGCAAAT, the PBM binding z-score came to 0.837.
The sequence CCGTACGGGTCACGAGGTTATAGCACGACGAGCG registered a PBM binding z-score of 1.17.
In the case of CCTACTGGGCCAAAGGTCATTCATTCCAATGCTC, the PBM binding z-score was found to be 1.85.
For the sequence TGTCAAAGTTCAAAGGAAACGTAAGTATCCACAC, the PBM binding z-score was determined as 1.06.
Under CTCGAAAGGTCGGTTGAGGTGAGAATACGGATAA stands 0.173; under CCAGACAGGTGAAAGTTAACTCAGTCTGGTACGC, -0.352; under GATACAGGGTCAAGGCCAGACTACGCGTATTGAT, 0.813.
In the case of CCAGACAGGTGAGAAGGTAACTGAGCCTCGATTA, the PBM binding z-score came out at 0.118.
Regarding ATCGAAAGATCGACGAGGTGAGTATACACCGTTT, the PBM binding z-score was -0.0578.
With CCTACTGGGCCATCAGGTCATTGACATCAACGTT, the PBM binding z-score was found to be 0.278.
With GCGACTGGGGCAAAGCCGGTTACCATAAGGTTGG, the PBM binding z-score was -0.427.
Under CCGACTGGGGCAGAACGGTTACCATACCATCCGG stands -0.367.
Regarding ACTAGCAGGCCAAGTTTGGGTCACTCACACAAAG, the PBM binding z-score is -0.272.
Under GCGAGCAGGCCATTTGGGTCACTCAATGACGGGC stands -0.309; under AATACAGGGTCACTAGGCCAGAATAGGTACGAAT, 1.45.
Under GCGACTGGGGCATCAGCAGTTTACCATAACTTAA stands 0.0729; under TCTGCTAGGTCAATGATGGTCAGCTAATCTGCTA, -0.32; under TCTAGTTGGTCACGGAGGTCACAGACGACGGGTA, 1.36.
Under CCTAGCGGGCCAATCTGGGTCACTCAAGGCTTGA stands -0.347; under GCAACGAGGGCAAGTTGATAGCAGAGTTTGATGG, -0.0307; under ATATGTAGGTTAAGGGTAATTCAGGTTGGTTCGC, 2.31.
As for CAAACTAGGCCACGAAAGGTCAAAGTCGAATGAC, the PBM binding z-score came out at 2.49.
CTCAAAAGGTCGTGCTCAGGTGAGTATACCAAAC yielded a PBM binding z-score of 0.127.

The values above are taken from the supplement of paper PMC6555819.
